Data on 4 compounds can be found in PubChem BioAssay.

Each structure is given as a SMILES string. Results filed as inconclusive are left out. Calls of active or inactive are those of the source.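 Rule for the calls, unless noted: active = percent response above 42, roughly 3 SD of non-fluorescent test compounds; inactive = the rest.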

The nature of experiment [1]: yeast TOR pathway RPL19A-GFP modulators, primary screen, cell-based, S. cerevisiae, multiplex flow cytometry (AID 1862; in the data active = percent of DMSO control GFP below about 86%;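 note: lower values mimic rapamycin by blocking the RPL19A rise seen in DMSO cells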). The settings on record: S. cerevisiae RPL19A-GFP strain, flow cytometry fluorescence, 3 h; at 10 µM; stronger effect = lower value. (In general: In flow cytometry, cells or beads pass a laser one at a time.)
The nature of experiment [2]: modulators of MEP2-GFP levels in yeast, primary screen, S. cerevisiae, multiplex flow cytometry (AID 1867;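 active = GFP response, as percent of the DMSO control, above the screen-wide mean plus 3 SD, about 139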;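 note: median GFP channel fluorescence of barcode-gated MEP2-GFP cells measured by flow cytometry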). The settings on record: S. cerevisiae MEP2-GFP strain, 3 h, at 10 µM, stronger effect = higher value, 100% means same as DMSO wells.
Experiment [3] can be described thus: modulators of CIT2-GFP expression in yeast, primary screen, S. cerevisiae, GFP fusion, multiplex flow cytometry (AID 1870;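 active = percent response above a set limit, the screen-wide mean plus 3 SD, cut at about 130% in these data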;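 note: barcoded CIT2-GFP strain pooled with four other GFP strains with rapamycin as positive control; median GFP fluorescence per well over plate mean of DMSO wells so 100% = DMSO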). The settings on record: 3 h, at 10 µM, stronger effect = higher value.
Experiment [4] can be described thus: modulators of LAP4-GFP expression in yeast, primary screen, S. cerevisiae, multiplex flow cytometry (AID 1873;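 active = GFP signal, as percent of the solvent control, above the screen mean plus 3 SD, about 149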). The settings on record: 3 h, at 10 µM, stronger effect = higher value.
Experiment [5] can be described thus: modulators of AGP1-GFP expression in yeast TOR pathway, primary screen, cell-based, multiplex flow cytometry, S. cerevisiae (AID 1887;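 active = GFP signal above the screen-wide mean plus 3 SD, that is over about 124.5% of the solvent control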;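 note: AGP1-GFP fusion strain of S. cerevisiae within a five-strain barcoded multiplex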). The conditions noted are these: 3 h, at 10 µM, stronger effect = higher value.
The nature of experiment [6]: inhibitors of CD8+ T cell-vesicle binding, pilot screen, LFA-1/ICAM-1 modulator project, MLPCN validation set, flow cytometry (AID 2523;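 active = response below a set limit, under 55% cells CD8-positive and vesicle-bound, and CD8 cells' 90th-percentile brightness under 279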;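 for vesicle binding response: mean PE anti-B7-1 fluorescence of CD8+ cells relative to row control; 100% = QL9-loaded vesicles with DMSO vehicle in the same plate row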). The settings on record: 2C mouse CD8+ T cells, at 7 µM, stronger effect = lower value; double positive events: measured here: CD8+/vesicle+ event percentage.
Experiment [7] addresses Integrin beta-1 (Homo sapiens) + Integrin alpha-4 (Homo sapiens) (UniProt P13612+P05556). In words: inhibition of HUTS-21 binding to VLA-4, pilot screen, VLA-4 allosteric modulator project, U937 cells, HUTS-21 mAb, flow cytometry, validation set (AID 2674;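 active = inhibition above 50%, about 3 SD of the validation set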;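 note: antibody binding induced by the VLA-4 ligand LDV present at three times its Kd; 0% = LDV ligand with antibody and no compound and 100% = antibody without LDV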). The conditions noted are these: HUTS-21 LIBS mAb binding, at 6.7 µM, stronger effect = higher value, binding induced by LDV ligand.

A short description of experiment [8]: superoxide lowering in aged yeast cells, pilot screen, validation compound set (AID 2706;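 active = superoxide response below 65% of plate, a cut near 3 SD across the whole screen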;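 note: yeast exposed to compound for one week at 30 degrees C before staining; 100% = mean of all compound wells on the same plate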). The settings on record: S. cerevisiae aging, superoxide DHE fluorescence; at 10 µM; stronger effect = lower value.
In experiment [9] the target is Beta-adrenergic receptor kinase 1 (Homo sapiens) (UniProt P25098). In words: GRK2 binders displacing RNA aptamer, biochemical, validation, human GRK2, bead flow cytometry (AID 488806;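 active = aptamer binding inhibition above 30%, about 3 SD of noise from non-fluorescent compounds; inactive = inhibition at or below 30%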). The settings on record: bead-bound GRK2, FAM-aptamer displacement, at 10 µM, stronger effect = higher value.
The target in experiment [10] is Beta-2 adrenergic receptor (Homo sapiens) (UniProt P07550). Put plainly: beta2AR agonists driving receptor internalization, pilot screen, cell-based, FAP fluorogen, flow cytometry, validation set (AID 504459).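 Note: agonist-driven loss of surface beta2AR via internalization measured by FAP dye flow cytometry.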 The settings on record: Am2.2-beta2AR cells, FAP surface receptor flow cytometry; at 10 µM; stronger effect = higher value.
The target in experiment [11] is AP-2 complex subunit beta (Homo sapiens) (UniProt P63010). Put plainly: inhibitors of arrestin peptide binding to AP2, pilot screen, biochemical, validation set, GST-AP2 beads, flow cytometry (AID 504541;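 active = inhibition above 54%, about 3 SD of non-fluorescent compounds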;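 note: AP2 carries R879A mutation and is captured from E. coli lysate; bead-bound FITC arrestin peptide fluorescence measuring arrestin peptide binding to AP2; 0% = DMSO wells and 100% = excess unlabeled arrestin peptide control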). The conditions noted are these: FITC arrestin peptide, at 10 µM, stronger effect = higher value, AP2 beta2 appendage fragment, R879A mutant.
Experiment [12] in a line: yeast V-ATPase proton transport modulators, S. cerevisiae, pHLuorin, HTS validation (AID 504600; in the data active = response above about 15%;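 note: plate controls were DMSO for no effect and reference compound for full effect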). The settings on record: S. cerevisiae pHLuorin cytosolic pH, at 10 µM, stronger effect = higher value.
For experiment [13], the system named is anti-desmoglein-3 scFv antibody binding to human DSG3. In words: inhibitors of anti-DSG3 scFv binding to DSG3, pilot screen, biochemical, validation compound set, bead-based, flow cytometry (AID 588368;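 active = binding below the plate cutoff, the plate median minus 3 SD, with a reading above zero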;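 note: signal is the median channel fluorescence of bead-bound GFP antibody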). The settings on record: Protein G beads, DSG3-Fc, scFv-GFP binding, at 10 µM, stronger effect = lower value.
Experiment [14] in a line: inhibitors of fungal efflux pumps CDR1, CDR2, MDR1, pilot screen, validation compound set, multiplex, phenotypic (AID 588506;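 active = efflux inhibition above 0.42, the validation set average plus 4 SD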;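 note: Nile Red retained in cells so higher fluorescence means more efflux inhibition; 0 = negative control wells and 1 = enniatin B 25 µM full block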). The conditions noted are these: S. cerevisiae pump-expressing triplex, Nile Red efflux flow cytometry; at 10 µM; stronger effect = higher value; the pumps come from Candida albicans.
For experiment [15], the target named is ATP-binding cassette sub-family B member 6 (Homo sapiens) (UniProt Q9NP58). Put plainly: ABCB6 transporter inhibitors, pilot screen, K562-ABCB6 cells, flow cytometry, validation set (AID 588550;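 active = inhibition above the screen-wide mean plus 3 SD, about 51%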;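 note: 0% = DMSO wells and 100% = benzethonium chloride 70 µM positive control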). The settings on record: K562-ABCB6 porphyrin accumulation, 1 h, at 10 µM, stronger effect = higher value.
The nature of experiment [16]: promoters of myeloid differentiation in arrested cells, primary screen, cell-based, GFP/MAC1 double positive, flow cytometry, validation set (AID 588685;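 active = differentiation response of at least 50%, scaled between solvent and reference control, from cells with both markers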;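 note: compound exposure lasts four days before antibody staining and flow analysis; 0% = DMSO wells and 100% = 5 µM fulvestrant positive control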). The settings on record: ER-HoxA9 marrow cells, stronger effect = higher value, normalized: vehicle 0, fulvestrant 100.

Sequence of Beta-adrenergic receptor kinase 1 (Homo sapiens) (P25098 whole entry, looked up): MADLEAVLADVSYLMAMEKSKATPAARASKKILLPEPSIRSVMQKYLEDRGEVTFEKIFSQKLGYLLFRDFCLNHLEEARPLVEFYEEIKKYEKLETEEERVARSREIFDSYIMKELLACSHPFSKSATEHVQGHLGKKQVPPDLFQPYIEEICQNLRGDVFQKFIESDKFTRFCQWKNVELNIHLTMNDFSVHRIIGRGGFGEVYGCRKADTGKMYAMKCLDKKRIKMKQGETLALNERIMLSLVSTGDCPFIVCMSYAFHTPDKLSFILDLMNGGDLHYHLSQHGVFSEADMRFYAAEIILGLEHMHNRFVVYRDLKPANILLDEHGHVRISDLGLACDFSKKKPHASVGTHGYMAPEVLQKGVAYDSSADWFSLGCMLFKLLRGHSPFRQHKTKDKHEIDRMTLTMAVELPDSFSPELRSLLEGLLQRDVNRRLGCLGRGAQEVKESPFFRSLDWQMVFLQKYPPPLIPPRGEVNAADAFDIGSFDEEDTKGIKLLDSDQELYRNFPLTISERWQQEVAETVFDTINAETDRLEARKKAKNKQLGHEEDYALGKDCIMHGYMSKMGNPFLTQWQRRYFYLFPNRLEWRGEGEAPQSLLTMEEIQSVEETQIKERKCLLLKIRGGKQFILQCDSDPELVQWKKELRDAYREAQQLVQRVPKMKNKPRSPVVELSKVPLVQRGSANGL
Sequence of Beta-2 adrenergic receptor (Homo sapiens) (P07550 whole entry, looked up): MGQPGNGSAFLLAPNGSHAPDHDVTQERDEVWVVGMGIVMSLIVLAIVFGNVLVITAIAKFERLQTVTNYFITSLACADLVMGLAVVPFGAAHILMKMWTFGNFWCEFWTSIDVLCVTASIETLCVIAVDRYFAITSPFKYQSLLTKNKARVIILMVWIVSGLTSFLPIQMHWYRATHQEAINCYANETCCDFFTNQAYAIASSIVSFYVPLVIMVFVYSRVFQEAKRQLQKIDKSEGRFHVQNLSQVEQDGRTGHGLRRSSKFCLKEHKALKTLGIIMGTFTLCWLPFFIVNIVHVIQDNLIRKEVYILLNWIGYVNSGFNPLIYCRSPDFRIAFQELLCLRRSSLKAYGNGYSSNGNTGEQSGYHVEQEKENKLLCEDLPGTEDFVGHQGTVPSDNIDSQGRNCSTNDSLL
Sequence of ATP-binding cassette sub-family B member 6 (Homo sapiens) (Q9NP58 whole entry, looked up): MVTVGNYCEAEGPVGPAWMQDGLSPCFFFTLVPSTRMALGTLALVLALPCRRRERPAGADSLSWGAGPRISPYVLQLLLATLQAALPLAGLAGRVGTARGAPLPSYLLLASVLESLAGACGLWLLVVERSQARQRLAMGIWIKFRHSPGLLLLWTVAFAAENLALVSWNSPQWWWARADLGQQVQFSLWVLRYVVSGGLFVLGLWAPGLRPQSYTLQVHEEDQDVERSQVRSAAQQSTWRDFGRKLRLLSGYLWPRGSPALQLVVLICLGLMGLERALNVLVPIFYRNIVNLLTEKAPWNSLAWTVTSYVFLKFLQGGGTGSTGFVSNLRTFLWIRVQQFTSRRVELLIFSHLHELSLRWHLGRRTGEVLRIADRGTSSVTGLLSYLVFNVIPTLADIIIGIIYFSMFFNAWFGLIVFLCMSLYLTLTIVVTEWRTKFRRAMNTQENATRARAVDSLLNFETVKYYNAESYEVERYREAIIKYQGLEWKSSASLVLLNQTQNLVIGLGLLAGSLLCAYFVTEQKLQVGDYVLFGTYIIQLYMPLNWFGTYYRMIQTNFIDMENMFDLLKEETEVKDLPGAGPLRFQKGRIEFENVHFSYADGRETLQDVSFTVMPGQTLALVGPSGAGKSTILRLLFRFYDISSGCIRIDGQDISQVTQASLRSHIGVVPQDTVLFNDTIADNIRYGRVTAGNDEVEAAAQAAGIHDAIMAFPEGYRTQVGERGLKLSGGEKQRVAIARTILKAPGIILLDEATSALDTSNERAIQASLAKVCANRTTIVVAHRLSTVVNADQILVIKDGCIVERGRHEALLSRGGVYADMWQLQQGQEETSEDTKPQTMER
Sequence of AP-2 complex subunit beta (Homo sapiens) (P63010 whole entry, looked up, the tested form may be a part, one chain of several): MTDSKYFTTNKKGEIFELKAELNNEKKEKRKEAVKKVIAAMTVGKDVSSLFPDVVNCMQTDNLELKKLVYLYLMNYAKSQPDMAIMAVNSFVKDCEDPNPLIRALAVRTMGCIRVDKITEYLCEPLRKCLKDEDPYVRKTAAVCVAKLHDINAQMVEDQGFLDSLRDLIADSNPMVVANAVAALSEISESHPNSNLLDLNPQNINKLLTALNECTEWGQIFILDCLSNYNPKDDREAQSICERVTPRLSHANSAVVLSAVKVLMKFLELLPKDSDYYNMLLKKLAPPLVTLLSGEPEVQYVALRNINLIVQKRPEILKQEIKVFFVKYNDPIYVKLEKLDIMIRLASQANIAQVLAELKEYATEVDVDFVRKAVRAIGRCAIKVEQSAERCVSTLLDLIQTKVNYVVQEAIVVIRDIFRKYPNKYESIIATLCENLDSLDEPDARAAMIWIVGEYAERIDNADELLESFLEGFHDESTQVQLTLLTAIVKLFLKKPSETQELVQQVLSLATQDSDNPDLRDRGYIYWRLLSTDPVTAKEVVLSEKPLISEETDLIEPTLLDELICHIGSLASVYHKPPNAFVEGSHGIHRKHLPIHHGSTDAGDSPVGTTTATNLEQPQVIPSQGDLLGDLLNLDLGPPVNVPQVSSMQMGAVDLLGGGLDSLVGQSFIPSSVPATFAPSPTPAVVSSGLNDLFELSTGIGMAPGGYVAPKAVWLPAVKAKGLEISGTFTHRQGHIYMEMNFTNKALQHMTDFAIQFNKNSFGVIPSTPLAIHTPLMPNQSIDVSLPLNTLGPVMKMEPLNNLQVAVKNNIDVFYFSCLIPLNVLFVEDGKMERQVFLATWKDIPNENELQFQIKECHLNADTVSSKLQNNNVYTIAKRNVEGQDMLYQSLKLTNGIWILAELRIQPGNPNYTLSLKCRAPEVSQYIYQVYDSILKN
Sequence of Integrin beta-1 (Homo sapiens) + Integrin alpha-4 (Homo sapiens) (P05556 whole entry, looked up): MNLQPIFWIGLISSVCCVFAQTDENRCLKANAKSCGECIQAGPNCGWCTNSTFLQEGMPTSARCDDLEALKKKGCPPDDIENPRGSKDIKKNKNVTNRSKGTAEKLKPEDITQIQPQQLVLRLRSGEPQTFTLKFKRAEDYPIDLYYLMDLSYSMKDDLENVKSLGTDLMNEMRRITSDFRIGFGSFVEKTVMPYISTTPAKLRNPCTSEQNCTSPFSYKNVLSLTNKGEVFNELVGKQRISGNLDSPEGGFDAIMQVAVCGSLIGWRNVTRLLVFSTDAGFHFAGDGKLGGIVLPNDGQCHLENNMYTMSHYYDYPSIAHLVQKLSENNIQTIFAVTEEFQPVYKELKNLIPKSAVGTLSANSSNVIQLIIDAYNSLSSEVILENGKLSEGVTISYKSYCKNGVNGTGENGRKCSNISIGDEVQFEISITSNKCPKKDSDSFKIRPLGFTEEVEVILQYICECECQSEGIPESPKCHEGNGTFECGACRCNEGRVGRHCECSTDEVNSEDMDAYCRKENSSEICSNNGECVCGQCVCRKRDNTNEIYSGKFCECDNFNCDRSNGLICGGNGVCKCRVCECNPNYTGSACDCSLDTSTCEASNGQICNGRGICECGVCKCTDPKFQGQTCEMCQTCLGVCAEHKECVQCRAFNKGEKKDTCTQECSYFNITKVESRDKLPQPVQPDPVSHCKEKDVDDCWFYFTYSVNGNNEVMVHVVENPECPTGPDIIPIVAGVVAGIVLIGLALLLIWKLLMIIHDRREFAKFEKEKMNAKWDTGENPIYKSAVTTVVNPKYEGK
Sequence of Integrin beta-1 (Homo sapiens) + Integrin alpha-4 (Homo sapiens) (P13612 whole entry, looked up): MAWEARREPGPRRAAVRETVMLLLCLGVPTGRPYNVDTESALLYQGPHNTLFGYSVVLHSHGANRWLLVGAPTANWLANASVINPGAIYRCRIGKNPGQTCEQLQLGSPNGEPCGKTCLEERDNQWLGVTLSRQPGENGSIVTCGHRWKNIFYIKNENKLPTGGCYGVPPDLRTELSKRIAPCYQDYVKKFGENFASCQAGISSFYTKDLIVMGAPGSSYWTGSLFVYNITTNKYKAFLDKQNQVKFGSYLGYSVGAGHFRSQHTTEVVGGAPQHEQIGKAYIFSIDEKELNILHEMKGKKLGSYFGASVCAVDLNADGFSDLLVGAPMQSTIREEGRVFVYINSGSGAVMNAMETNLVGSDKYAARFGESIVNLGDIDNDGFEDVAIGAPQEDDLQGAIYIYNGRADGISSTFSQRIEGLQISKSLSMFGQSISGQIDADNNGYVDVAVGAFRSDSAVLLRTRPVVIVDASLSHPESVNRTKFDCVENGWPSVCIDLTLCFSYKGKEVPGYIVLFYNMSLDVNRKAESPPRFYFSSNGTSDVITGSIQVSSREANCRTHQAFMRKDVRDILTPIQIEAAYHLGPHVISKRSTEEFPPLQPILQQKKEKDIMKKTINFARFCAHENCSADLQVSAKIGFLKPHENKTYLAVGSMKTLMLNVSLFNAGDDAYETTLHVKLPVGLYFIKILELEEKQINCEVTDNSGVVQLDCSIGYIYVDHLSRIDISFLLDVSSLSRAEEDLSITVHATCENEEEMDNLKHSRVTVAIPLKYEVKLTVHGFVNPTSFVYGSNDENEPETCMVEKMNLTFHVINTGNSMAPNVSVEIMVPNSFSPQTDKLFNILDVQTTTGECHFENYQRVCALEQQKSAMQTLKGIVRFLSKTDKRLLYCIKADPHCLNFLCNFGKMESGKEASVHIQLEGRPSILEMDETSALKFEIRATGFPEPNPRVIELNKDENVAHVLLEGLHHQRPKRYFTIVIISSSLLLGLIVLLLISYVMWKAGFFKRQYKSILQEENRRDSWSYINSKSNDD

Consider `COC(=O)c1ccccc1NC(=O)c1ccc(COc2ccc3c(c2)CCC3)cc1`, for which, in [1], the percent of DMSO control GFP is 99.6% (inactive). Also, the GFP response vs DMSO in experiment [2] was 99.3% (inactive); in experiment [4] it was 105% (inactive). The percent response of DMSO control in experiment [3] was 90.8% (inactive). For the same compound, the GFP response, % of DMSO in experiment [5] is 94.8% (inactive). Further, in [6], the double positive events amounted to 64.4%. In addition, the vesicle binding response in experiment [6] is 521% (inactive). In addition, the inhibition in [7] is 7.85% (inactive); in experiment [11], 0.16% (inactive); in experiment [15] it was -3% (inactive). Further, the superoxide response (% of plate) in experiment [8] is 82.8% (inactive). Besides, in experiment [9], the aptamer binding inhibition is 5% (inactive). Further, the results for the response in experiment [10] and in experiment [12] were -3.71% (inactive) and -3.9% (inactive), respectively. Moreover, in experiment [13], the binding (% of control) is 98.9% (inactive). Moreover, the efflux inhibition (fraction of control) in experiment [14] was 0.46 (active). Besides, the differentiation response in experiment [16] is 1.22% (inactive).
For the compound `CSc1ccc(CN2CCN(CCC(C)C)C(CCO)C2)cc1` (stereo not drawn), the percent of DMSO control GFP in experiment [1] was 101% (inactive). Besides, the figures for the GFP response vs DMSO in experiment [2] and in [4] were 106% (inactive) and 117% (inactive), respectively. Moreover, in [3], the percent response of DMSO control was 109% (inactive). In addition, in experiment [5], the GFP response, % of DMSO was 131% (active). In experiment [6], this compound gave a double positive events of 61.2%. In addition, the vesicle binding response in [6] is 199% (inactive). Moreover, the results for the inhibition in experiment [7], in [11] and in experiment [15] were 4.84% (inactive), -9.19% (inactive) and 0% (inactive), respectively. Also, in experiment [8], the superoxide response (% of plate) was 91.4% (inactive). Besides, in experiment [9], the aptamer binding inhibition was -1% (inactive). For the same compound, the results for the response in experiment [10] and in experiment [12] were -11.6% (inactive) and 2.63% (inactive), respectively. Also, the binding (% of control) in [13] was 102% (inactive). The efflux inhibition (fraction of control) in [14] is -0.09 (inactive). The differentiation response in experiment [16] is -5.97% (inactive).
Consider `COc1ccc(/C=C\c2cc(OC)c(OC)cc2CC[N+](C)(C)C)cc1OC`, for which, in experiment [1], the percent of DMSO control GFP was 96.3% (inactive). Moreover, the GFP response vs DMSO in [2] was 102% (inactive); in [4] it was 122% (inactive). Besides, in experiment [3], the percent response of DMSO control is 101% (inactive). Further, the GFP response, % of DMSO in experiment [5] is 103% (inactive). The double positive events in [6] was determined as 57.8%. In addition, the vesicle binding response in [6] was 216% (inactive). Besides, the inhibition is -4.52% (inactive) in experiment [7], -9.15% (inactive) in experiment [11] and 2% (inactive) in experiment [15]. Besides, the superoxide response (% of plate) in experiment [8] is 108% (inactive). Also, the aptamer binding inhibition in experiment [9] was -3% (inactive). Besides, the response was -7.25% (inactive) in [10] and 0.95% (inactive) in [12]. For the same compound, the binding (% of control) in experiment [13] was 103% (inactive). For the same compound, the efflux inhibition (fraction of control) in [14] was 0.26 (inactive). Further, the differentiation response in experiment [16] was -0.8% (inactive).
As for `Clc1ccc2c(c1)CCc1cccnc1C2=C1CCNCC1`, the percent of DMSO control GFP in [1] is 101% (inactive). In addition, the GFP response vs DMSO was 109% (inactive) in experiment [2] and 93.3% (inactive) in experiment [4]. Moreover, in experiment [3], the percent response of DMSO control is 104% (inactive). The GFP response, % of DMSO in experiment [5] was 97% (inactive). Further, the double positive events in experiment [6] is 63.9%. In experiment [6], the vesicle binding response is 1240% (inactive). Moreover, the inhibition in [7] is 3.7% (inactive); in experiment [11], 13.9% (inactive); in experiment [15] it was -15% (inactive). In experiment [8], the superoxide response (% of plate) is 98.7% (inactive). Further, the aptamer binding inhibition in [9] is 3% (inactive). For the same compound, the response in [10] is 16.1% (inactive); in [12], 1.57% (inactive). Moreover, the binding (% of control) in [13] is 103% (inactive). The efflux inhibition (fraction of control) in experiment [14] was -0.17 (inactive). The differentiation response in experiment [16] is -4.64% (inactive).

A word on the inhibition: it is the relative decrease from the control value, in per cent.
